# Source: PubChem BioAssay (NCATS)
# Records with an inconclusive call do not appear. Where a call stands in place of a potency, no number is given. Activity calls are given as the source filed them. Unless noted, calls come from the whole dose curve; as a rule, active = well fitted curve in the direction sought with a large enough effect; inconclusive = small, poorly fitted or top-dose-only effect, or another doubt; inactive = no such curve, though single readings can be large; an effect the other way counts as inactive or inconclusive.
# What was measured:
# [1] = molecular target: Glutaminase kidney isoform, mitochondrial (Homo sapiens) (UniProt O94925); assay: qHTS for Inhibitors of Glutaminase (GLS): LOPAC Validation (AID 624146);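 note: glutamate product detected by oxidase and peroxidase coupled Amplex red fluorescence gain; nearly all actives have a fitted effect of over 60% in size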
# Chain of Glutaminase kidney isoform, mitochondrial (Homo sapiens) (O94925 whole entry, looked up, canonical isoform): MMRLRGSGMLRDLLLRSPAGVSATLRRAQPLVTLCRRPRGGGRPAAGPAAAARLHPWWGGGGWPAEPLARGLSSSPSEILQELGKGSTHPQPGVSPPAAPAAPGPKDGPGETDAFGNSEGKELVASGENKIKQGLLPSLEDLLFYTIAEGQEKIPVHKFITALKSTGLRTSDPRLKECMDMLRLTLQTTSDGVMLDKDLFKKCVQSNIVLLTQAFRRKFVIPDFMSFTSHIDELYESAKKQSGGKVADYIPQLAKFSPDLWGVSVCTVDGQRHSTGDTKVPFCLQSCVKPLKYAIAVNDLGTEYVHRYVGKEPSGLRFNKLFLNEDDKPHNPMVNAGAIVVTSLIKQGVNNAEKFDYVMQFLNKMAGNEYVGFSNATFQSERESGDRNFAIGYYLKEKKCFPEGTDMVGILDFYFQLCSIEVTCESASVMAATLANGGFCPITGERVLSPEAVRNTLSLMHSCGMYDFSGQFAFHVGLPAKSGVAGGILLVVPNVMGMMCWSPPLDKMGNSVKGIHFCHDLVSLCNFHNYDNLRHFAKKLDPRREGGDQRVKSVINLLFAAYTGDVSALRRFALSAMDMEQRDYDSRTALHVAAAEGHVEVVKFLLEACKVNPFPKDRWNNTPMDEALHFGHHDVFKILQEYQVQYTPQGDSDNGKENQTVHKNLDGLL
# Procedure, shortened: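 Read-out is an Amplex red fluorescence increase coupled through glutamate oxidase and HRP, measured before and after 30 min room-temperature incubation. hKGA is in 45 mM KH2PO4 (pH 8.2) with 0.02% Tween-20; glutamine added as 1mM solution.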
# [2] = qHTS of Trypanosoma Brucei Inhibitors: LOPAC Validation (AID 624147)
# Procedure, shortened: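 Luminescent Kinase-Glo Plus end-point after 45 min room-temperature reaction of T. brucei pyruvate kinase started with 130 uM ADP (final). Buffer TEA 50 mM pH 7.2 with KCl, MgCl2, BSA, Tween-20; titration-based qHTS with fitted concentration-effect curves.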
# [3] = molecular target: Glucagon-like peptide 1 receptor (Homo sapiens) (UniProt P43220); assay: qHTS of GLP-1 Receptor Agonists: LOPAC Validation (AID 624148);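 note: luminescence from a luciferase reporter switched on by cAMP; higher luminescence signal means agonism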
# Chain of Glucagon-like peptide 1 receptor (Homo sapiens) (P43220 whole entry, looked up): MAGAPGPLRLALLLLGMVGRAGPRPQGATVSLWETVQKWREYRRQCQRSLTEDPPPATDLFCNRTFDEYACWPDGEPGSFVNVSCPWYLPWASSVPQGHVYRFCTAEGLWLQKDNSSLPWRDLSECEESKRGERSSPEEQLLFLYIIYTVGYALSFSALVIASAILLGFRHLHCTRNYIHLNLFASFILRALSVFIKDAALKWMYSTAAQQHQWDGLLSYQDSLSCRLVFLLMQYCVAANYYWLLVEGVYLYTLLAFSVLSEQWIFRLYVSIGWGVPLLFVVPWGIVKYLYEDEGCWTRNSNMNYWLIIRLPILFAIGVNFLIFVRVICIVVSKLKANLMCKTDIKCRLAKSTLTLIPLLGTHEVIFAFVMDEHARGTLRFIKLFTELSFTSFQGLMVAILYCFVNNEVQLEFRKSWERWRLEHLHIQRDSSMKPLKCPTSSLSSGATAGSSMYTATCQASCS
# Procedure, shortened: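 Agonism scored as increased luciferase luminescence driven by cAMP in HEK293 clones carrying GLP-1R. Cells settled 12 hours, received compound for 4-6 hr at 37 deg C, 5% CO2, and were read after 12 min detection reagent at RT.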
# [4] = qHTS of Nrf2 Activators: LOPAC Validation (AID 624149)
# Procedure, shortened: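 AREc32_Fluc cells, 1000/well in OPTI-MEM with 5% FBS, grown overnight, then exposed to compounds for 24 hr at 37 deg C, 5% CO2. ARE-driven firefly luciferase read by Steady-Glo luminescence after 30 min at RT.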
# [5] = HTS Assay for Allosteric Antagonists of the Human D2 Dopamine Receptor: Hit Validation in HTRF (AID 624455); note: potency is the fitted concentration of half-maximal effect;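 note: stable D1 dopamine receptor cell line scored for blocking the D1 response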
# Procedure, shortened: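 Hit validation in cells stably expressing the D1 dopamine receptor, run in HTRF format. Compounds were tested for their ability to inhibit the D1-mediated response.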
# [6] = Cytotoxicity counterscreen for NFkB agonists and antagonists (AID 624476);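 note: cells exposed to compound for 48 hours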
# [7] = qHTS Assay for Identification of Small Molecule Agonists for NFkB Signaling Pathway. (AID 624478)
# Procedure, shortened: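 NFkB-bla ME-180 cells carry a beta-lactamase reporter. They received compound plus TNF alpha at 10 pM final (its EC50) for 5 h at 37 C. Reporter activity was read as 460/530 nm emission ratio after 2 h LiveBLAzer substrate loading.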
# [8] = qHTS Assay for Identification of Small Molecule Antagonists for NFkB Signaling Pathway. (AID 624479; calls by dose curve;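 note: pathway stimulated with TNF alpha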)
# [9] = Cell Proliferation Assay against the TMD8 Cell Line (AID 651645); conditions: TMD8 DLBCL cell line proliferation/viability; at 46.1 µM (top of the series);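 note: cells exposed to compound for 48 h before reading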
# Procedure, shortened: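 Luminescent ATP read-out (CellTiter-Glo, 15 min RT) after 48 h compound exposure of log-growing TMD8 cells at 37C; percent activity scaled between DMSO as 100% and 9.2 uM bortezomib final as 0%.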
# [10] = Cell Proliferation Assay against the HBL1 Cell Line (AID 651646); conditions: HBL1 DLBCL cells; at 46.1 µM (top of the series);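 note: cells exposed to compound for 48 h before reading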
# Procedure, shortened: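 Luminescent ATP read-out (CellTiter-Glo) after 48 h compound exposure of HBL1 cells at 37 °C; percent activity was scaled between DMSO as 100% and 9.2 uM bortezomib (final) as 0%.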
SMILES,outcome [1],outcome [2],outcome [3],outcome [4],Potency [5],outcome [6],outcome [7],outcome [8],viability (% of control) [9],"viability, percent of control [10]"
NC(=O)CN1CCCC1=O,inactive,inactive,inactive,inactive,inactive,,,,,
COC(=O)C1=CCCN(C)C1,inactive,inactive,inactive,inactive,inactive,,,,,
COc1ccc(C(=O)N2CCCC2=O)cc1,inactive,,inactive,inactive,inactive,,,,,
O=C(O)c1nn(Cc2ccc(Cl)cc2Cl)c2ccccc12,inactive,inactive,inactive,inactive,inactive,inactive,inactive,inactive,107%,112%
CN1C[C@H](C(=O)N[C@]2(C)O[C@@]3(O)[C@@H]4CCCN4C(=O)[C@H](Cc4ccccc4)N3C2=O)C[C@@H]2c3cccc4[nH]cc(c34)C[C@H]21,,,,,82 nM (active),,,,,
